In article PMC4336329 (PLoS ONE, 2015):
Screen size: about 310,000 compounds; about 14,000 (4.5%) showed an effect of 50% or more. The effect is printed as a negative number. The list comes from a sample in which strong results are over-represented; it also holds similar structures and randomly drawn compounds.

What follows are molecules tested against human ether-à-go-go-related gene (hERG) potassium channel (human, UniProt Q12809) (assay: primary screen, population patch clamp on CHO cells stably expressing hERG; higher = less effect of the substance).
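Note: peak tail current of the secondary pulse compared with the same well before compound.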

human ether-à-go-go-related gene (hERG) potassium channel, sequence (Q12809 whole entry, looked up): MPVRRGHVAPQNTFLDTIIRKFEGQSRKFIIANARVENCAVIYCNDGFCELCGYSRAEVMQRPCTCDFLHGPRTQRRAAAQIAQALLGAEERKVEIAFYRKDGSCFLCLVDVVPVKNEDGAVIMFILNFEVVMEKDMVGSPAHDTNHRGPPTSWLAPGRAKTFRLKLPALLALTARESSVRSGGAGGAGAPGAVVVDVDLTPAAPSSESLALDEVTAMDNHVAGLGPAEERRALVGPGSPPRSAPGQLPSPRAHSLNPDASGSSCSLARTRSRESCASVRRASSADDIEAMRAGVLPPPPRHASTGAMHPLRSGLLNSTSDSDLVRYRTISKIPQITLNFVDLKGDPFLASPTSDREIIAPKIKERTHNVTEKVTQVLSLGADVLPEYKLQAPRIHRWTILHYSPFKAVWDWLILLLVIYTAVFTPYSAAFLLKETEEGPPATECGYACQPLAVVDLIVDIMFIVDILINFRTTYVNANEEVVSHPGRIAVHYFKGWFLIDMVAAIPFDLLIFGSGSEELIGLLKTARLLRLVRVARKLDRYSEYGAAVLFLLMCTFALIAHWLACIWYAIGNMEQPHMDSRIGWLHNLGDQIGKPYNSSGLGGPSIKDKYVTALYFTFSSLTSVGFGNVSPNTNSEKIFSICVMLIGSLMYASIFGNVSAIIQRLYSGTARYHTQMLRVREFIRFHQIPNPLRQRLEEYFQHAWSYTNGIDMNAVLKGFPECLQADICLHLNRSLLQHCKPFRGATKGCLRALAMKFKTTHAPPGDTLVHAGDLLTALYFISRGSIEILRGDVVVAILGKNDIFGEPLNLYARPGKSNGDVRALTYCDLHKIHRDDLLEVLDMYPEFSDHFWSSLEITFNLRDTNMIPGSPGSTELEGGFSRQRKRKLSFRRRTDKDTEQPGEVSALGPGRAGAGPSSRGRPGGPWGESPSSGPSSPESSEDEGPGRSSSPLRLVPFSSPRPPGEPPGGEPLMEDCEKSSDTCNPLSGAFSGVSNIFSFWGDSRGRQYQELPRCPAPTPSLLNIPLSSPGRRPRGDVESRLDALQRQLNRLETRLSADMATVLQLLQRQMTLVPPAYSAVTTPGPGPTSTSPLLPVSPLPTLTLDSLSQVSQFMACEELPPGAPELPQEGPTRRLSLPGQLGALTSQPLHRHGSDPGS

Row | SMILES | hERG current change (%, negative = inhibition) at 10uM [%]
1 | OCCCNCc1cccc2ccccc12 | -15.8
2 | COc1cccc(C(=O)Nc2ccc3nc4n(c(=O)c3c2)CCCC4)c1 | -62.9
3 | CCC(=O)N1CC2(c3ccccc3)CN(C(=O)CC)CC(c3ccccc3)(C1)C2=O | 5.6
4 | CCC(Sc1nc2ccsc2c(=O)n1-c1ccc(Cl)c(C)c1)C(=O)NCc1ccco1 (stereo not drawn) | -16.8
5 | O=C(Cc1ccccc1[N+](=O)[O-])Nc1ccccc1C(=O)N1CCCC1 | 23.2
6 | COc1cccc(C(=O)Cn2c(Br)nc3c2c(=O)n(C)c(=O)n3C)c1 | -13.1
7 | C=CCOc1ccccc1CN1CCCN(C)CC1 | 6.51
8 | CCn1c(/C=C2\C(=O)Nc3ccccc32)nc2ccccc2c1=O | -18.3
9 | CCCCCCC1CC(C)(/C(C)=N/NC(N)=O)OC1=O (stereo not drawn) | -50.1
10 | CCN1CCN(C(=O)Cn2ncc3c2-c2ccccc2OC3)CC1 | -10.1
11 | COCCNC(=O)c1cc2nc(-c3ccccc3)cc(C)n2n1 | 7.82
12 | CCOC(=O)C1CCN(CCCSc2ccc(Cl)cc2)CC1.Cl | -72.7
13 | c1cn(CCCNc2ncnc3nc[nH]c23)cn1 | 8.93
14 | Cc1ccc(-c2cc(C(=O)NCc3ccccn3)no2)cc1 | 0.477
15 | Cn1c(CNC(=O)c2ccco2)nnc1SCC(=O)c1ccccc1 | 10.6
16 | CCOc1ccc(OCC(=O)NCCc2nc3ccccc3[nH]2)cc1 | -34.6
17 | CCCOc1ccc(N2CC(C(=O)Nc3ccccc3C(=O)NC)CC2=O)cc1 (stereo not drawn) | -71.8
18 | O=S(=O)(c1ccc(F)cc1)N1CCC(c2nc3ccccc3[nH]2)CC1 | -2.46
19 | Oc1ccccc1/C=N/Nc1nccnc1Cl | -0.0796
20 | CCCC12CN3CCN(CC(C3)/C1=N\NC(=O)c1ccc(C(C)(C)C)cc1)C2 | -14.4
21 | C=CCNC(=S)N1CCN(CCN=CC2=C(O)CC(c3ccc(Cl)cc3)CC2=O)CC1 (stereo not drawn) | -66.4
22 | Cc1cccc(-n2ncc3c2CCCC3NC(=O)CCc2ccncc2)c1C (stereo not drawn) | 4.95
23 | CC(=O)Nc1ccc(CN2CCCC(C(=O)c3cccc(C(F)(F)F)c3)C2)cc1 (stereo not drawn) | -20.7
24 | Cn1nccc1C(=O)NC1CCCc2c1cnn2-c1cc(F)cc(F)c1 (stereo not drawn) | -45.2
25 | Cc1[nH]c2ccccc2c1C(=O)CSc1nc2ccccc2c(=O)n1CCCN1CCOCC1 | -5.57
26 | O=C(N/N=C/c1ccc([N+](=O)[O-])o1)c1cc(-c2ccc(-c3ccccc3)cc2)nc2ccccc12 | 17.7
27 | CN(CC(=O)Nc1ccccc1Cl)C(=O)COC(=O)Cc1ccc(F)cc1 | 1.33

Row | SMILES | hERG current change (%, negative = inhibition) at 10uM [%]
28 | NNC(=O)c1ccc(Cn2cccn2)o1 | 5.58
29 | CCN1CCCC1CN(Cc1cc2ccc(C)c(C)c2[nH]c1=O)C(=O)Nc1ccccc1OC (stereo not drawn) | -63.3
30 | CCCn1c2ccccc2c2cnn(CC(=O)NCCCN3CCN(c4ccccc4)CC3)c(=O)c21 | -74.2
31 | CCOC(=O)C1CCN(C(=O)c2cc(S(=O)(=O)N3CCOCC3)c(Cl)cc2Cl)CC1 | -50.1
32 | CCn1c(/C=C/N(C(C)=O)c2ccccc2)[n+](CCCS(=O)(=O)[O-])c2cc(Cl)c(Cl)cc21 | 19.9
33 | Cn1c(SCC(=O)Nc2nccs2)nnc1-c1ccco1 | -5.22
34 | CCNc1nc(NCC)nc(SCCOC(=O)Nc2ccccc2)n1 | -71
35 | Oc1ccccc1N1CCN(c2ncccn2)CC1 | 10.4
36 | COc1ccccc1N1CCN(C(=O)CCn2c(=O)[nH]c3ccsc3c2=O)CC1 | 8.71
37 | C=CCOc1ccc(/C=C/C(=O)OC(C)C(=O)Nc2ccc(NC(C)=O)cc2)cc1 (stereo not drawn) | 4.6
38 | O=C(NC1CCCc2c1cnn2-c1cc(F)cc(F)c1)c1cc[n+]([O-])cc1 (stereo not drawn) | -37.1
39 | CCN1CCCC1CN(Cc1cc2cc(C)ccc2[nH]c1=O)C(=O)Nc1ccccc1OC (stereo not drawn) | -60
40 | C=CCNC(=S)/N=c1/ccccn1C | -5.42
41 | Cc1ccc(NC(=O)CCCNC(=O)c2ccc(Cl)cc2)cc1S(=O)(=O)N1CCOCC1 | -17.9
42 | O=C(COC(=O)CNS(=O)(=O)c1ccccc1)NC12CC3CC(CC(C3)C1)C2 | -18
43 | Cc1cc(C)c(CN2CCC(n3nccc3NC(=O)c3ccccc3Cl)CC2)cc1C | -50.8
44 | CCOc1ccc(-n2ccc(=O)c(C(=O)Nc3ccc(S(=O)(=O)Nc4ncccn4)cc3)n2)cc1 | 7.22
45 | Cc1cccc(S(=O)(=O)N2CCN(Cc3ccc4c(c3)OCO4)CC2)c1 | -35.2
46 | CC(=O)/C=C(\C)Nc1ccccc1O | 21.3
47 | Cc1ccc(CN2CCN(/N=C/c3ccc(O)c(O)c3)CC2)cc1 | -21.7
48 | COC(=O)c1sccc1NC(=O)c1c(F)c(F)c(F)c(F)c1F | 27
49 | CCOC(=O)C1=C(O)/C(=C\c2ccc(O)c(OCC)c2)N=C1C | 8.17
50 | Cc1cc(-c2ccccc2)nc(SCc2ccc(C(=O)O)cc2)n1 | 23.8
51 | COc1ccc(Cn2c(O)c(C=Nc3ccc(O)cc3)c3ccccc3c2=O)cc1 | 1.27
52 | COc1cc(C)c(S(=O)(=O)Nc2ccccc2F)cc1C | 6.11
53 | COc1ccc(C(=O)Nc2ccc(NC(C)=O)cc2)cc1S(=O)(=O)N(C)Cc1ccccc1 | 10.3
54 | O=C(N/C(=C\c1cccc([N+](=O)[O-])c1)C(=O)N1CCOCC1)c1ccc([N+](=O)[O-])cc1 | 12.5
